Records with an inconclusive call do not appear. A call without a number means that no potency is given here. Values without a mark were called inactive. Calls of active or inactive are those of the source. Calls follow the shape of the dose curve; as a rule, active = well fitted activation curve with a large enough effect in the repeat runs; inconclusive = weak or mixed curves; inactive = flat fitted curve, though single readings scatter.
Potency is read from the fitted curve at half-maximal effect.

This assay is described as follows: A CellTox Green Cytotoxicity Assay to monitor cytotoxicity in HepG2 cells - 40 hour (AID 1224879). Also: nearly all actives have a fitted effect of over 40% in size. The note with it: CellTox Green fluorescence; series mostly up to 76.8 µM. From the text: National Center for Advancing Translational Sciences [NCATS]
NIH Chemical Genomics Center [NCGC]
U.S. Environmental Protection Agency [EPA]
National Institutes of Environmental Health Sciences [NIEHS]
National Toxicology Program [NTP]
Cell-based models are critical for drug discovery. Determining the natural cytotoxic effects resulting from test compounds is an essential research activity. A CellTox Green Cytotoxicity Assay to monitor cytotoxicity in real time of continues cell culture during 40 hours of the compound treatment was used to screen Tox21 10K library compounds in HepG2 cells. CellTox Green Cytotoxicity Assay is a nonlytic, homogeneous, biofluorescent method to measure cytotoxicity in cell culture after experimental manipulation. The assay system uses a proprietary asymmetric cyanine dye that is excluded from viable cells but preferentially stains the dead cell's DNA. […] Viable cells produce no appreciable increases in fluorescence. Therefore, the fluorescence signal produced by the binding interaction with dead cell DNA is proportional to cytotoxicity.
The mixture of HepG2 cell suspension and reagents were dispensed at 600cells/6 ul/well in 1536-well tissue culture treated black solid bottom plates using a Multidrop dispenser. After the assay plates were incubated at a 37 C/5% CO2 incubator for 5 hours, 23 nL of compounds dissolved in DMSO, positive and negative controls was transferred to the assay plate by a pintool work station. The plates were incubated at 37 C for 40 hours. The fluorescence intensity were measured at 0h, 8h, 16h, 24h, 32h and 40h time points using ViewLux plate reader during compound treatment.
For the molecule `CCCCOC(C)=O`, the Potency entry is “inactive”.
The same measure, in the same setting: as for `CC1=C2[C@H]3OC(=O)[C@@H](C)[C@@H]3CC[C@@]2(C)C=CC1=O`, the entry is “inactive”.
On the same count and under the same terms, as for `CN(C)C1CCCCC1`, the entry is “inactive”; as for `C=CCC1(C(C)CC)C(=O)NC(=O)NC1=O` (stereo not given), “inactive”.
Same read-out and setting: the value for `BrCC1CO1` (stereo not given) was “inactive”.
On to `O=P(O)(O)CN(CP(=O)(O)O)CP(=O)(O)O`, for which the Potency result is “inactive”.
Same read-out and setting: as for `c1ccc2c(c1)CCNC2`, the entry is “inactive”; as for `OCC(Cl)CCl` (stereo not given), “inactive”; as for `CC(C)C(C)(N)C#N` (stereo not given), “inactive”.
As to `CC(=O)OCC1=C(C(=O)O)N2C(=O)[C@@H](N)[C@H]2SC1`, the cytotoxicity increase is -2.77% [at 15.8 µM].
For `S=C=S`, the Potency result is “inactive”.
Same read-out and setting: as for `O=C(Cl)/C=C/C(=O)Cl`, the entry is “inactive”; as for `C=C(Cl)CSC(=S)N(CC)CC`, “inactive”.
Same read-out and setting: the value for `CS(=O)(=O)c1ccc(C(=O)C2C(=O)CCCC2=O)c(Cl)c1COCC(F)(F)F` was “inactive”; that for `COP(=O)(O)OC` was “inactive”; that for `CCc1cc(OC)c(C[C@H](C)N)cc1OC` was “inactive”.
Same read-out and setting: as for `c1cncc([C@@H]2CCCCN2)c1`, the entry is “inactive”.
Take `Cc1ccc2c(c1)C1CN(C)CCC1N2` (stereo not given): the cytotoxicity increase was 15.6% [at 15.8 µM].
As to `C=CC=O`, the Potency entry is “inactive”.
On the same count and under the same terms, as for `CCCN1CCC[C@@H]2Cc3nc(N)ncc3C[C@H]21`, the figure is 21.3 µM (active); as for `CCOC(=O)CCl`, “inactive”.
Still for that read-out and setting: the value for `CC[C@H](O)C(C[C@H](C)N(C)C)(c1ccccc1)c1ccccc1` was “inactive”.
The same measure, in the same setting: as for `O=C1CC(=O)NC(=O)N1`, the entry is “inactive”; as for `COc1ccccc1OC`, “inactive”; as for `Cc1ccc(Cl)c(O)c1`, “inactive”.
On to `O=C(O)C(Cl)Br` (stereo not given), for which the Potency result was “inactive”.
The same measure, in the same setting: as for `O=C(O)CBr`, the entry is “inactive”; as for `Clc1cc2c(cc1Cl)Oc1cc(Cl)c(Cl)cc1O2`, 0.0268 µM (active).
Same read-out and setting: as for `CC#Cc1cc(C)nc(Nc2ccccc2)n1`, the entry is “inactive”; as for `C[C@H](CN1CCOCC1)C(C(=O)N1CCCC1)(c1ccccc1)c1ccccc1`, “inactive”.
Regarding `COc1cccc(C=O)c1`, the Potency result was “inactive”.
Same read-out and setting: the value for `Cc1ccc2cc(C)ccc2c1` was “inactive”; that for `NNCc1ccccc1` was “inactive”; that for `CCOP(=S)(OCC)SCCl` was “inactive”.
The same measure, in the same setting: the value for `CCN[C@H](C)Cc1cccc(C(F)(F)F)c1` was “inactive”; that for `CCCOc1nn(C(=O)NS(=O)(=O)c2ccccc2C(=O)OC)c(=O)n1C` was “inactive”.
With `C/C=C/CC#N`, the Potency result is “inactive”.
Still for that read-out and setting: as for `CCCCCCCC(=O)Cl`, the entry is “inactive”; as for `CCOC(=O)C(SP(=S)(OC)OC)c1ccccc1` (stereo not given), “inactive”; as for `N[C@@H](Cc1ccc(Oc2cc(I)c(O)c(I)c2)c(I)c1)C(=O)O`, “inactive”.

The record behind these values is PubChem BioAssay (Tox21).
